Targets with a hit are over-represented here; the source holds about 7,900 in all. About 0.6% of all pairs of compound and target were hits.

Chain of UniProt Q9Y6R0 (Q9Y6R0 whole entry, looked up): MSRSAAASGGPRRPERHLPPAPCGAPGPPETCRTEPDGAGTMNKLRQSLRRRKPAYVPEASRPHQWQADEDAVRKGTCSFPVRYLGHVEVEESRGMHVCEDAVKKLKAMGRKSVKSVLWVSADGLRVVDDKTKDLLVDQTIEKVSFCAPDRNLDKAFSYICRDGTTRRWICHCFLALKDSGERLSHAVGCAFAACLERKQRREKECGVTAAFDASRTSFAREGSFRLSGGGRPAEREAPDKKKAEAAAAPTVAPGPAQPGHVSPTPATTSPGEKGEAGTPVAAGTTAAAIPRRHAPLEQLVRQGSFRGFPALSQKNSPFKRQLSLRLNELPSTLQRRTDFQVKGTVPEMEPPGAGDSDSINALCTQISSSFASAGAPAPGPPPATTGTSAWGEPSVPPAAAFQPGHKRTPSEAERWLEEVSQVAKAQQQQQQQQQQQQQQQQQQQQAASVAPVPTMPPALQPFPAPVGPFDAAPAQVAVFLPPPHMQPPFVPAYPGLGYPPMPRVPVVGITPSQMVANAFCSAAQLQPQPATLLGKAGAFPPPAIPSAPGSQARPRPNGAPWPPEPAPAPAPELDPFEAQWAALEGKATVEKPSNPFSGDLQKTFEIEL
Chain of UniProt Q9HCD5 (Q9HCD5 whole entry, looked up): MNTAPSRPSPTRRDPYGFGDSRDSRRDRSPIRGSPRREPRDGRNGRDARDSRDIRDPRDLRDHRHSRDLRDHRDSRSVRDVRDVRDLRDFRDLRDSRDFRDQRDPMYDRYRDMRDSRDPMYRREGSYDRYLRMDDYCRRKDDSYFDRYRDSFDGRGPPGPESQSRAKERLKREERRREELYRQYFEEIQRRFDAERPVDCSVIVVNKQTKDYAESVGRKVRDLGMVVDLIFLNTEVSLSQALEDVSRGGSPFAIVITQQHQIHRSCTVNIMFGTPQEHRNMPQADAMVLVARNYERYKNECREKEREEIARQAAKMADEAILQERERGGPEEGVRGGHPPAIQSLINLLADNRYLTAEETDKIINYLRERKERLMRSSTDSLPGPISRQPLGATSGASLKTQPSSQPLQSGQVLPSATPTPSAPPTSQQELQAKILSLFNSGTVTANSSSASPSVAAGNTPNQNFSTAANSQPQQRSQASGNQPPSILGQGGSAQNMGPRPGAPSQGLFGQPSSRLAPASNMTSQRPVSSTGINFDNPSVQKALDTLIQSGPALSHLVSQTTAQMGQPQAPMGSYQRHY
Chain of UniProt O15118 (O15118 whole entry, looked up): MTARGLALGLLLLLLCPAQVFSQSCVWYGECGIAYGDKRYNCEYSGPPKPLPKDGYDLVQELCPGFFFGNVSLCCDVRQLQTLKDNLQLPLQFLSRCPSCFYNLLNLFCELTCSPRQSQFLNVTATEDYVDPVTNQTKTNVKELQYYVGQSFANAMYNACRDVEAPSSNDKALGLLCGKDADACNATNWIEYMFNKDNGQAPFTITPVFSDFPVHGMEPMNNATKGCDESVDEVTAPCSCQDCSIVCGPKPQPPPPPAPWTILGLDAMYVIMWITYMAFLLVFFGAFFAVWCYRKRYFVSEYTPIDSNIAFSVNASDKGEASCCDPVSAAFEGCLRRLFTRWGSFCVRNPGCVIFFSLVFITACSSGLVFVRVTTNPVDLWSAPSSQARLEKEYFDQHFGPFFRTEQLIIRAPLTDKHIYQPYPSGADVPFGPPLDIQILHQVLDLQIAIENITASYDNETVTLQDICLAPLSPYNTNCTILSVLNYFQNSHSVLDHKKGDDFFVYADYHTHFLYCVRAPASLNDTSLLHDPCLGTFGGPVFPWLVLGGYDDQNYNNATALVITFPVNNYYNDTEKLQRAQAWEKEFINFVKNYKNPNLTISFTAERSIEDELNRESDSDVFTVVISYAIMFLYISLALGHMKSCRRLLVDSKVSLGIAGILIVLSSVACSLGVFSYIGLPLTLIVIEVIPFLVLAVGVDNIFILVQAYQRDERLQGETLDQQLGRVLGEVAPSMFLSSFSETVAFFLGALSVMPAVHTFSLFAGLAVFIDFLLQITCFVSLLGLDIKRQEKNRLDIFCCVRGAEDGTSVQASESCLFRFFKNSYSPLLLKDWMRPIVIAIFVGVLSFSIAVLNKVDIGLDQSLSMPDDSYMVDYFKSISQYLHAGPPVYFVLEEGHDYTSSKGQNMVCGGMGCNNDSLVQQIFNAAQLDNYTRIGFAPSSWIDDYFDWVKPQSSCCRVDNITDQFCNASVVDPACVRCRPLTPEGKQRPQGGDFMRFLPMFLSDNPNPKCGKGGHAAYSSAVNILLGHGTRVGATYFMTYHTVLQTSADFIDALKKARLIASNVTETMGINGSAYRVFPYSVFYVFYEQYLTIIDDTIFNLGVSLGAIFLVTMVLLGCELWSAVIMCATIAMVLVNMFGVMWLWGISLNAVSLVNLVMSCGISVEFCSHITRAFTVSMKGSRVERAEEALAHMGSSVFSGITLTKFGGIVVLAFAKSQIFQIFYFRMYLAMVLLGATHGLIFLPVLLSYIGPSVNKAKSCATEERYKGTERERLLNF
Chain of UniProt Q9UH92 (Q9UH92 whole entry, looked up): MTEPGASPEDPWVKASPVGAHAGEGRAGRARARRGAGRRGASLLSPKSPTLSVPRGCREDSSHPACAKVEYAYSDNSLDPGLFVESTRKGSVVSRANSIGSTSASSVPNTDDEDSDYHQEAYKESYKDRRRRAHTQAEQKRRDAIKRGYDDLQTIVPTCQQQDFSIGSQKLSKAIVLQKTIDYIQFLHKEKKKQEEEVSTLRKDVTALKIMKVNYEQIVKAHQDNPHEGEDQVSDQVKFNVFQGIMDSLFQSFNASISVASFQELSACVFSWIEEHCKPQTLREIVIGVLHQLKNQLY
Chain of UniProt P25208 (P25208 whole entry, looked up): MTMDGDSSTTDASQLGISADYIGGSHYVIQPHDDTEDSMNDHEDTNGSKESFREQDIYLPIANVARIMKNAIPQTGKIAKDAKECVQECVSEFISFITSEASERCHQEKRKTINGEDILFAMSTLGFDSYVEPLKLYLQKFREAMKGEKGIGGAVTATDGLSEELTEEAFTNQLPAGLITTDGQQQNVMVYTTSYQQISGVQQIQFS
Chain of UniProt Q9H019 (Q9H019 whole entry, looked up): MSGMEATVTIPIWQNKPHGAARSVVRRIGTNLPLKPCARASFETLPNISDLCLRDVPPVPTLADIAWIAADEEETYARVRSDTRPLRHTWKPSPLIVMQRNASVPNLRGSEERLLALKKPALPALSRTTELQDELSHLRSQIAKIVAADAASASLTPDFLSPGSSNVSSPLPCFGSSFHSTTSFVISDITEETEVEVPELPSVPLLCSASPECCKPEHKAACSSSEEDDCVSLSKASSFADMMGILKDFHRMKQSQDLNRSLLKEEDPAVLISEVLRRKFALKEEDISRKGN
Chain of UniProt Q9Y2X3 (Q9Y2X3 whole entry, looked up): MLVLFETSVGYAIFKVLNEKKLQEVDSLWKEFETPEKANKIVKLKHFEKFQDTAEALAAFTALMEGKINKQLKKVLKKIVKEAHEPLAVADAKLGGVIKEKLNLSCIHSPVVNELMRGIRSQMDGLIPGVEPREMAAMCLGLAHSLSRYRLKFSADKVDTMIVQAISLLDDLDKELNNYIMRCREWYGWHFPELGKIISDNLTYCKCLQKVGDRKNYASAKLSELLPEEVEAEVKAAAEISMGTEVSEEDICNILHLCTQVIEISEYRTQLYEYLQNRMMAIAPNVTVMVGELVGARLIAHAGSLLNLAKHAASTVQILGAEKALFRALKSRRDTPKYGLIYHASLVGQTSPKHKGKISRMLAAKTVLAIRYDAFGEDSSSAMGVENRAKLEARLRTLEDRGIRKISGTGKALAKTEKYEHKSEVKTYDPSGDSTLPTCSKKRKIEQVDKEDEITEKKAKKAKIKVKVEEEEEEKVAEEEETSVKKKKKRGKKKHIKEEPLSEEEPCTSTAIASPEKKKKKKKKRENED
Chain of UniProt O75607 (O75607 whole entry, looked up): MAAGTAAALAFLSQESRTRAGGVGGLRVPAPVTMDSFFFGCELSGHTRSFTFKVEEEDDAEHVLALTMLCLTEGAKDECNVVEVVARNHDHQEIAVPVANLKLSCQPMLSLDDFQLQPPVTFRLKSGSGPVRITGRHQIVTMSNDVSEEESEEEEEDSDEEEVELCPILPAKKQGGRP
Chain of MTHFD1, A0A384N5Y3 (A0A384N5Y3 whole entry, looked up): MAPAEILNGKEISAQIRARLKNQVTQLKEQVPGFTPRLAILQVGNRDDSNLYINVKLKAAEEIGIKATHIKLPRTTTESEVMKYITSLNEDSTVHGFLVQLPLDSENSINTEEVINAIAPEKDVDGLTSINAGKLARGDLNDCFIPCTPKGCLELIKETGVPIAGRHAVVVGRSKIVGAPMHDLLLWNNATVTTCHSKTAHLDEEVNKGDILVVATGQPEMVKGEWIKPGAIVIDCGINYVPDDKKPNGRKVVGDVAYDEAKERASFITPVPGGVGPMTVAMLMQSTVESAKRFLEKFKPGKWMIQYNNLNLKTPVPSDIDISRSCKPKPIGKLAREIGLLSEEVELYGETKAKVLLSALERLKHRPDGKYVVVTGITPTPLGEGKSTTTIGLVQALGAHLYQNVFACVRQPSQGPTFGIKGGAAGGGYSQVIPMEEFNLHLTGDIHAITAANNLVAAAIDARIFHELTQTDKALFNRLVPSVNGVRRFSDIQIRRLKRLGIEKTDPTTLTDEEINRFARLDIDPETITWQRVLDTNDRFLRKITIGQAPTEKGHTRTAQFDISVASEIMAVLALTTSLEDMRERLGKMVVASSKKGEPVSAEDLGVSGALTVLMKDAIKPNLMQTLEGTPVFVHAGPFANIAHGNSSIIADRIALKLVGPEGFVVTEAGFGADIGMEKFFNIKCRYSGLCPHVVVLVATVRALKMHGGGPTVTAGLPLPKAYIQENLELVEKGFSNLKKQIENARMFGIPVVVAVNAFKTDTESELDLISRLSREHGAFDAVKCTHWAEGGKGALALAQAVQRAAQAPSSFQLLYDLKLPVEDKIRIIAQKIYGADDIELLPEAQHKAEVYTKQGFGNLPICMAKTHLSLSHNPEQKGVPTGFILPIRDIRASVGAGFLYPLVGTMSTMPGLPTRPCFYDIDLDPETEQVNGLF

Compound in the first experiment: CN1C2=C(C3=C1C(=O)N(N=C3)CC4=CC(=CC=C4)N)SC(=C2)S(=O)C
Description: log2 fold change, soluble protein after heating vs DMSO (PISA); higher = thermal stabilisation; K562 cells, 10 uM, 30 min; active = over 0.2 and 3.5 SD of the protein, either way, in both replicates (recomputed). In short, it runs like this:
(§1)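 Thermal stability values are relative to control samples and come from duplicates. They are expressed as log2 fold changes. For measurement, K562 cells (2×10^6 cells/mL) received 10 μM compound for 30 min, and aliquots were heated for 3 min over 48°C-58°C, pooled, and extracted at 4°C in PBS with 0.5% NP-40. Soluble protein, the supernatant after 21,000xg for 90 min, was quantified by TMTpro 16plex LC-MS/MS with equalised channel sums.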
NFYB (UniProt P25208): the log2 fold change was 0.031 (inactive).
Turning to NME7 (UniProt Q9Y5B8), the log2 fold change is 0.014 (inactive).
The same measure, in the same setting: with MPHOSPH8 isoform 2 (UniProt Q99549) the figure was 0.058 (inactive).
The same measure, in the same setting: with NPM3 (UniProt O75607) the figure was 0.143 (inactive).
The same measure, in the same setting: with MTFR1L (UniProt Q9H019) the figure was 0.013 (inactive); with NA, A0A2R8Y3M9, 0.376 (inactive).
With MON1A (UniProt Q86VX9), the log2 fold change is 0.032 (inactive).
For the target NCOA7 (UniProt Q8NI08), the log2 fold change is -0.009 (inactive).
Regarding NCK1 (UniProt P16333), the log2 fold change was 0.027 (inactive).
As for PAFAH2 (UniProt Q99487), the log2 fold change was -0.059 (inactive).
In the case of NAT14 (UniProt Q8WUY8), the log2 fold change was -0.107 (inactive).
Still for that read-out and setting: under NUMBL (UniProt Q9Y6R0) stands 0.041 (inactive); under NDFIP1 (UniProt Q9BT67), 0.175 (inactive); under NA isoform 3 (UniProt Q4G0T1), -0.008 (inactive).
The same measure, in the same setting: under PACS1 (UniProt Q6VY07) stands 0.029 (inactive); under NPC1 (UniProt O15118), 0.004 (inactive); under MRPS21 (UniProt P82921), -0.205 (inactive).
The same measure, in the same setting: with NOP58 (UniProt Q9Y2X3) the figure was 0.234 (inactive); with MYLK (UniProt Q15746), -0.126 (inactive); with MLX (UniProt Q9UH92), 0.142 (inactive).
As to OSBPL3 (UniProt Q9H4L5), the log2 fold change was 0.164 (inactive).
Still for that read-out and setting: under OPHN1 (UniProt O60890) stands 0.108 (inactive); under MTHFD1, A0A384N5Y3, -0.084 (inactive); under NAA11 (UniProt Q9BSU3), 0.001 (inactive).
The same measure, in the same setting: with NECTIN2 isoform 2 (UniProt Q92692) the figure was -0.146 (inactive).
The same measure, in the same setting: under MRPL46 (UniProt Q9H2W6) stands 0.061 (inactive); under MRPS33 (UniProt Q9Y291), -0.001 (inactive).
Consider MT-ND1 (UniProt P03886), for which the log2 fold change was -0.115 (inactive).
On the same count and under the same terms, under NCBP2AS2 (UniProt Q69YL0) stands 0.049 (inactive).
Same read-out and setting: under NCOA5 (UniProt Q9HCD5) stands 0.187 (inactive); under MRPS26 (UniProt Q9BYN8), 0.052 (inactive).
Turning to MRFAP1 (UniProt Q9Y605), the log2 fold change was -0.08 (inactive).
On to ORC5 (UniProt O43913), for which the log2 fold change was -0.029 (inactive).
The same measure, in the same setting: under NEK3 (UniProt P51956) stands 0.002 (inactive).

Compound in the next experiment: CN1CCC(CNc2ccc3ncc(-c4cccc(OC(F)(F)F)c4)n3n2)CC1
The experiment is described as above. The gist of the method: as §1
With NFYB (UniProt P25208), the log2 fold change was 0.085 (inactive).
Same read-out and setting: with NME7 (UniProt Q9Y5B8) the figure was -0.314 (inactive); with NPM3 (UniProt O75607), 0.145 (inactive); with MTFR1L (UniProt Q9H019), -0.296 (inactive).
Still for that read-out and setting: with NA, A0A2R8Y3M9 the figure was 0.005 (inactive); with NME2P1 (UniProt O60361), -0.074 (inactive).
On the same count and under the same terms, with MON1A (UniProt Q86VX9) the figure was -0.041 (inactive); with NCOA7 (UniProt Q8NI08), -0.265 (inactive); with NUMBL (UniProt Q9Y6R0), -0.259 (inactive).
As for NDFIP1 (UniProt Q9BT67), the log2 fold change was -0.062 (inactive).
Same read-out and setting: under PACS1 (UniProt Q6VY07) stands 0.014 (inactive); under NPC1 (UniProt O15118), 0.012 (inactive).
Same read-out and setting: with MRPS16 (UniProt Q9Y3D3) the figure was 0.052 (inactive).
As to NOP58 (UniProt Q9Y2X3), the log2 fold change is 0.2 (inactive).
The same measure, in the same setting: with MYLK (UniProt Q15746) the figure was -0.005 (inactive); with MLX (UniProt Q9UH92), -0.315 (inactive); with NUDT7 (UniProt P0C024), 0.322 (inactive).
On the same count and under the same terms, under OPHN1 (UniProt O60890) stands -0.095 (inactive); under MTHFD1, A0A384N5Y3, -0.081 (inactive).
As to NECTIN2 isoform 2 (UniProt Q92692), the log2 fold change was 0.318 (inactive).
The same measure, in the same setting: under MRPL46 (UniProt Q9H2W6) stands 0.12 (inactive).
On the same count and under the same terms, under MRPS33 (UniProt Q9Y291) stands 0.017 (inactive); under NCBP2AS2 (UniProt Q69YL0), -0.906 (active); under NCOA5 (UniProt Q9HCD5), 0.036 (inactive).
Same read-out and setting: with MRPS26 (UniProt Q9BYN8) the figure was -0.092 (inactive).
With MRFAP1 (UniProt Q9Y605), the log2 fold change is -0.032 (inactive).
On the same count and under the same terms, with ORC5 (UniProt O43913) the figure was -0.203 (inactive); with NEK3 (UniProt P51956), -0.465 (active).

For the origin of these results see the supplement of paper PMC10849652.
